Screening results as filed in PubChem.
This is a sample that favours compounds with a hit; in the whole collection about 4% have one here.
Caspase-7 inhib: caspase-7 (human) inhibition, allosteric or competitive; recombinant caspase-7, Ac-DEVD-AFC fluorescence rate; Potency, µM (doses to about 57.5 µM), for the others: top-dose activity change, negative = inhibition, most hits filed as inhibitors; P55210; AID 889; hit rate 0.02% among 75,000; active means well fitted inhibition curve with a large enough effect in the main read-out, with a control signal flat, not every such curve was filed as active; inconclusive means small, poorly fitted or top-dose-only effect, or a change in a side signal; further: % of control where 0% means no effect
GBA mod: human lysosomal glucosylceramidase modulation. hit rate 1.1% among 48,000. purified enzyme, resorufin glucoside fluorescence (screen aimed at inhibitors), 20 min. P04062. Potency, µM; in the data active means potency below about 15 µM; inconclusive means mostly about 16 µM to 33 µM;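 further: the screen sought inhibitors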
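Normal human glucocerebrosidase (0.2 nM final) was assayed with resorufin β-D-glucopyranoside (30 uM final) in 50mM citric acid/KH2PO4, 10mM sodium taurocholate, 0.01% tween-20, pH 5.9. Compounds were titrated; fluorescence (Ex 548, Em 600) read after 20 min at RT.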
Casp1 inh: blocks human caspase-1 allosterically or competitively. AID 900. P29466. Potency, µM (doses to about 57.5 µM), inactives show at the highest dose activity change, negative = inhibition, most hits filed as inhibitors. Caspase-1 enzyme, Ac-WEHD-AFC fluorogenic rate. hit rate 0.03% among 75,000;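 further: plate controls were vehicle for no effect and no substrate for full effect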
HEK293 cAMP cs: counter-screen for TSHR agonists: cAMP increase in parental HEK293; parental HEK293 CNG cAMP sensor, membrane potential fluorescence; Potency, µM (series often up to 57.1 µM), for the others: top-dose activation, most hits filed as activators; hit rate 2.5% among 73,000; AID 938; further: % of control where 0% means no effect; nearly all actives have a fitted effect of over 55% in size
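Parental HEK 293 cells stably expressing a modified CNG channel (no TSHR) report cAMP rise as membrane depolarization. Membrane potential dye with 100 uM RO 20-1724 was loaded for 60 min at room temperature, then compound added for 30 min; fluorescence read at 590 nm.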
TSHR ag: activates the human thyroid stimulating hormone receptor; hit rate 0.48% among 73,000; Potency, µM (titrated, usually from 57.1 µM), for the others: top-dose activation, most hits filed as activators; P16473; HEK293-CNG-TSHR cells (CNG channel as cAMP sensor), membrane potential dye, cAMP; active means well fitted activation curve with a large enough effect in the main read-out, with a control signal flat, not every such curve was filed as active; inconclusive means small, poorly fitted or top-dose-only effect, or a change in a side signal; inactive means no such curve, though single readings can be large or run the other way; % of control where 0% means no effect;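 further: the control signal comes from parental cells without the receptor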
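cAMP rise detected as CNG-channel membrane depolarization by fluorescent dye (emission 590 nm), 30 min after compound, following 60 min dye loading containing 100 uM RO 20-1724 at room temperature. Cells: TSHR/CNG HEK 293, with parental CNG HEK 293 as control.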
Bst PK mod: pyruvate kinase (B. stearothermophilus) modulation. Potency, µM. AID 361. hit rate 1.2% among 51,000. purified pyruvate kinase, luminescence ATP production; ribose 5-phosphate activator present at AC10; in the data active means potency below about 11 µM; inconclusive means mostly about 12 µM to 25 µM;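 the screen sought inhibitors and activators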;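 further: scaled between full activation by ribose 5 phosphate and full inhibition by luteolin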
The depositor's hits bear a star; [ ] = remark or other dose. Unless noted, the call rests on the fitted dose curve; in most records, active means well fitted curve in the direction sought with a large enough effect; inconclusive means small, poorly fitted or top-dose-only effect, or another doubt; inactive means no such curve, though single readings can be large; an effect the other way counts as inactive or inconclusive. Potency means the concentration at half of the fitted maximal effect.

Results for O=C(NCc1ccccn1)[C@H]1C[C@@H]1[C@H](NP(=O)(c1ccccc1)c1ccccc1)c1ccccc1 ?
Caspase-7 inhib: -1%; Casp1 inh: -9%; HEK293 cAMP cs: 27%; TSHR ag: 14%

How did FC(F)(F)c1cc(-c2ccco2)nc(-n2nnc3ccccc32)n1 do in these assays?
Caspase-7 inhib: -2%; GBA mod: >77; Casp1 inh: 2%; HEK293 cAMP cs: 25µM*; TSHR ag: inconclusive; Bst PK mod: >57

Results for COc1cccc(OCCSc2nnc3sc4ccccc4n23)c1 ?
Caspase-7 inhib: -1%; GBA mod: >77; Casp1 inh: 0%; HEK293 cAMP cs: 16µM*; TSHR ag: inconclusive

Results for Cc1ccc(OCC(=O)Nc2ccc(-c3nc4ncccc4o3)cc2)c(C)c1 ?
Caspase-7 inhib: 1%; GBA mod: >77; Casp1 inh: -1%; HEK293 cAMP cs: 29%; TSHR ag: 16µM*; Bst PK mod: >57

Results for Cc1ccc(-c2nnc(Nc3ccccc3)o2)cc1 ?
Caspase-7 inhib: 0%; GBA mod: >77; Casp1 inh: -1%; HEK293 cAMP cs: 15%; TSHR ag: 5%; Bst PK mod: 0.46*

How did CC1CC(C)CN(C(=O)CSc2nnc(-c3ccc(Cl)cc3)o2)C1 (stereo unspecified) do in these assays?
Caspase-7 inhib: 0%; Casp1 inh: -3%; HEK293 cAMP cs: inconclusive; TSHR ag: inconclusive

Results for Nc1nc(Nc2ccccc2)nc2c1ncn2[C@@H]1O[C@@H](CO)[C@H](O)[C@@H]1O ?
Caspase-7 inhib: 2%; Casp1 inh: 2%; HEK293 cAMP cs: -3%; TSHR ag: 4%

What do the screens show for `COC(=O)[C@@]1(C)C=C[C@@H](Cc2ccccc2)N1C`?
Caspase-7 inhib: -7%; Casp1 inh: -11%; HEK293 cAMP cs: 20µM*; TSHR ag: inconclusive

How did CC(C)Oc1cc(O)c2c(c1)OCC=C2CCC(=O)O do in these assays?
Caspase-7 inhib: 1%[11.5 µM]; Casp1 inh: -2%[11.5 µM]; HEK293 cAMP cs: 5%[11.4 µM]; TSHR ag: 5%[11.4 µM]

Results for COc1ccccc1-c1cc(C(F)(F)F)nc(S(=O)(=O)CCCC(=O)NC(C)C)n1 ?
Caspase-7 inhib: 2%; GBA mod: >77; Casp1 inh: -3%; HEK293 cAMP cs: 14%; TSHR ag: 8%; Bst PK mod: >57

How did CCOC(=O)CSc1nc2c(sc(=S)n2Cc2ccco2)c(=O)n1-c1ccccc1 do in these assays?
Caspase-7 inhib: 0%; GBA mod: inconclusive; Casp1 inh: -2%; HEK293 cAMP cs: 1.3µM*; TSHR ag: inconclusive; Bst PK mod: >57

What do the screens show for `O=C(c1ccccc1)c1nnc(-c2ccccc2F)o1`?
Caspase-7 inhib: -1%; GBA mod: >77; Casp1 inh: -1%; HEK293 cAMP cs: 4%; TSHR ag: -2%; Bst PK mod: 8.5*

How did CCOC(=O)C1=C(C)Nc2nc(C)nn2C1c1ccc(OC)c(OC)c1 (stereo unspecified) do in these assays?
Caspase-7 inhib: -1%; Casp1 inh: -1%; HEK293 cAMP cs: 1.6µM*; TSHR ag: inconclusive

Results for O=C(NCc1nc2ccccc2[nH]1)[C@H]1C[C@@H]1[C@H](NP(=O)(c1ccccc1)c1ccccc1)c1ccccc1 ?
Caspase-7 inhib: 0%; Casp1 inh: 3%; HEK293 cAMP cs: 13µM*; TSHR ag: inconclusive

How did CN[C@]1(C)[C@@H]2CC[C@@H](C2)C1(C)C do in these assays?
Caspase-7 inhib: -1%; Casp1 inh: 5%; HEK293 cAMP cs: -7%; TSHR ag: 4%

What do the screens show for `COc1ccc2[nH]cc(CCNc3ncncc3-c3ccc(C(=O)N(C)C)cc3)c2c1`?
Caspase-7 inhib: -4%; Casp1 inh: -4%; HEK293 cAMP cs: 6%; TSHR ag: 3%
